Source: PubChem (several laboratories)
AMPAR-TARP mod: modulates AMPAR-stargazin complexes. O88602+P19491. HEK293 GluA2+stargazin, membrane potential dye (FDSS), glutamate EC50; hits were called plate by plate, in both directions. calls only at 30 µM. 40,000 tested, 3.5% active. AID 1259245;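 active = any of four per-well response measures lying three or more SD from its plate-wide compound average, in either direction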
GIRK2 activator: Activators of human GIRK2-containing channels | P48051 | HEK293 GIRK2/NPY4 cells, thallium flux fluorescence | activation (% efficacy), % for hits at 37.5 µM | 34,000 tested, under 10 active | AID 1259324;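 active = primary screen hit, no activity in plain HEK293 cells, and in GIRK2-only cells above 5% efficacy rising with concentration; inactive = the rest, including fluorescent compounds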;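 note: efficacy is normalized control-subtracted fluorescence 15 s after thallium addition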
Target sequence (P48051 whole entry, looked up): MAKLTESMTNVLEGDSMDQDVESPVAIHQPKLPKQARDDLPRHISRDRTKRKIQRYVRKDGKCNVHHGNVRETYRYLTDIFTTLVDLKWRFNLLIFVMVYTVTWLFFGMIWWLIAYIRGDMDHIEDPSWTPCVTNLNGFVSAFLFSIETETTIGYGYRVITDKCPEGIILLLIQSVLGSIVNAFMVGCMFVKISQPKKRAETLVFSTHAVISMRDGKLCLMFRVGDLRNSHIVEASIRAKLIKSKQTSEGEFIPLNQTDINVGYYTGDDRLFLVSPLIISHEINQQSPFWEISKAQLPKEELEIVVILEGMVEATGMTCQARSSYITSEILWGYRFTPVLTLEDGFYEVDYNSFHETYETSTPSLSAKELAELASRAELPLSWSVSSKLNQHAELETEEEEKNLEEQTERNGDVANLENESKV
Calls only; n = inactive; x = no result given; + = active, no number. This excerpt belongs to a sample that is enriched for hits.

SMILES	AMPAR-TARP mod	GIRK2 activator
O=C(CCCc1ccccc1)N1CCN(c2nccn2-c2cccc(Cl)c2)CC1	+	n
CCOC(=O)CNC(=O)c1nc(-c2cnccn2)no1	n	n
COc1ccc(C(CNC(=O)C(=O)NCc2ccccc2Cl)N2CCOCC2)cc1 (stereo not drawn)	x	n
Cc1ccc(C)c(Cn2c(C3CC(=O)N(c4ccccc4)C3)nc3ccccc32)c1 (stereo not drawn)	+	x
COc1ccc(N2C(=O)CS(=O)(=O)C23C(=O)N(Cc2ccccc2C)c2ccccc23)cc1 (stereo not drawn)	+	x
O=C(Nc1ccc2c(c1)CN(C(=O)c1cccs1)CC2)c1cnccn1	+	n
O=C(Nc1cccc([N+](=O)[O-])c1)c1ccc(-c2ccccc2Cl)o1	n	x
CCOC(=O)N1CCN(C(=O)CN2CCC(c3nnc(C(C)C)o3)CC2)CC1	n	n
COc1cn(CC(=O)NC2CCCC2)c(CSc2ccc(C)cc2)cc1=O	n	n
COc1ccccc1CNC(=O)CC1CCCCN1S(=O)(=O)c1ccc(C)cc1 (stereo not drawn)	+	x
CC1CC(C)CN(S(=O)(=O)c2c(F)cccc2F)C1 (stereo not drawn)	+	x
Cc1ccc(NS(=O)(=O)c2ccc(F)cc2)cc1N1CCCCC1=O	+	n
CSc1ccccc1C(=O)N1CCN(c2ncnc3c2nnn3-c2ccc(C)cc2)CC1	n	x
CC(C)CCNC(=O)CCc1csc(NC(=O)c2ccc[nH]c2=O)n1	n	x
COc1ccc(S(=O)(=O)N2CCN(c3ccc(Nc4ccccn4)nn3)CC2)cc1	n	n
CCC(=O)Nc1ccc2c(c1)CC(=O)N2C	n	x
O=c1ccc(-c2nc(-c3cnccn3)no2)cn1Cc1cc(=O)n2ccccc2n1	n	n
COc1cn2c(cc1=O)C(=O)N(CCNC(=O)c1ccc(S(=O)(=O)N(C)C)cc1)CC2	n	n
CCSc1nn(CC(=O)Nc2cccc(SC)c2)c(N)c1S(=O)(=O)c1ccc(C)cc1	n	x
COc1ccc(CC(=O)NCC(c2cccc3ccccc23)N2CCOCC2)cc1 (stereo not drawn)	n	n
O=C(NCC1(O)CCc2ccccc21)Nc1ccccc1Cl (stereo not drawn)	n	n
O=C(c1ccc(Cl)s1)N(CCCn1ccnc1)c1nc2ccccc2s1	n	n
O=C1c2cc(NC(=O)C3(c4cccs4)CCCC3)ccc2OCCC2CCCCN12 (stereo not drawn)	+	n
C=C(C)Cn1c(N/N=C/c2cccc(OC)c2O)nc2c1c(=O)n(C)c(=O)n2C	n	x
CC(=O)Nc1ccc(S(=O)(=O)n2nc(C)c(C)c2C)cc1	+	x
SMILES	AMPAR-TARP mod	GIRK2 activator
CCOC(=O)CCC(=O)Nc1cccc(-c2cnc3n2CCC3)c1	+	n
Cc1cc(C)c(C)c(OCC(O)CN2C(C)(C)CC(O)CC2(C)C)c1 (stereo not drawn)	+	n
CC(C)(C)C(=O)Cn1c(=O)n(CC(=O)NCCc2ccccc2)c(=O)c2sccc21	n	n
Cc1nnsc1C(=O)Nc1ccc2c(c1)CC(=O)N2C	+	n
C=CCn1c(N/N=C/c2cccc(OC)c2O)nc2c1c(=O)n(C)c(=O)n2C	+	x
Cc1cc(=O)[nH]c(-n2nc(C3CC3)cc2NC(=O)/C=C\c2ccccc2)n1	n	n
CSc1nn(CC(=O)Nc2ccc(Cl)cc2)c(N)c1S(=O)(=O)c1ccccc1	+	x
CCSc1nnc(NC(=O)CN2CCC(Cn3cnc4ccccc43)CC2)s1	n	n
COc1ccc(Cl)cc1NC(=O)CSc1cc(N2CCOCC2)ncn1	n	n
Cc1cc(=O)[nH]c(-n2nc(-c3ccco3)cc2NC(=O)C2CC2)n1	+	n
O=C(Cn1cnc(-c2cccs2)cc1=O)NCCOc1ccc(-c2ccco2)nn1	+	n
COc1ccc(OC)c(-c2ccc(SCC(=O)NC3CCCC3)nn2)c1	n	n
CSc1cccc(NC(=O)CSc2nc3ccsc3c(=O)n2Cc2ccc3c(c2)OCO3)c1	n	n
COCCn1c(=O)c2c(nc3n2CCCN3c2ccccc2C)n(C)c1=O	n	x
CNS(=O)(=O)c1ccc(C(=O)N(C)c2ccccc2)o1	n	n
Cc1n[nH]c(C)c1S(=O)(=O)Nc1ccc2c(c1)CN(C(=O)c1cccs1)CC2	n	n
CC(=O)Nc1ccc(NC(=O)c2cnc3c(c(C)nn3-c3ccccc3)c2Cl)cc1	n	n
COc1ccc(NC(=O)C(=O)NCC(c2cccn2C)N2CCOCC2)c(OC)c1 (stereo not drawn)	n	n
Cc1cc(C)c(C)c(OCC(O)CN2CC(C)CC(C)C2)c1 (stereo not drawn)	+	n
CCC(=O)Nc1ccc(SCC(=O)Nc2cccc(C(F)(F)F)c2)nn1	x	n
CNC(=O)c1ccsc1NC(=O)CCCS(=O)(=O)c1ccc(F)cc1	n	x
Cc1ccc(S(=O)(=O)NCC(c2cccn2C)N2CCCC2)s1 (stereo not drawn)	n	n
O=C(CCc1csc(NC(=O)c2ccc[nH]c2=O)n1)NCc1ccc2c(c1)OCO2	n	n
COc1cccc(NC(=O)c2ccc(=O)n(Cc3cccc([N+](=O)[O-])c3)c2)c1	n	n
CC(C)Oc1ccc(C(=O)NC2CC(=O)N(C)C2)cc1 (stereo not drawn)	x	n
